Calb FLC = C. albicans growth modulation with fluconazole. C. albicans CaCi-2 (fluconazole-resistant clinical isolate) + fluconazole, Alamar Blue growth, 48 h. growth inhibition, % (concentration not given with the values). hit rate 0.57% among 300,000. AID 1979;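 active means growth inhibition above about 58% in most replicates, limit read from the data, passing the limit was not always enough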;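 further: all wells also contain fluconazole at 8 µg/ml as a sub-toxic cotreatment; 0% = median of DMSO wells and 100% = median of geldanamycin control wells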
Rpn11 inh = blocks the human proteasome subunit Rpn11; human 26S proteasome, Ub4-pepOG fluorescence polarization; 20S core pre-blocked with epoxomicin; hit rate 0.59% among 360,000; inhibition, % at 20 µM; O00487; AID 588493;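 active means inhibition at 20 µM, scaled to each plate's controls, above about 33%, limit read from the data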
IDE act = boosts human insulin-degrading enzyme activity in HEK cells | activation, % at 5.96 µM | hit rate 0.073% among 340,000 | FAbeta-B cleavage, fluorescence polarization; 0% vehicle, 100% cell-free pure enzyme wells;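 active means activation above the mean of all tested compounds plus 3 SD, set per screening campaign, cut at about 17% in these data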
Rin1 Abl inh = blocks binding of human Rin1 to Abl; P00519+Q13671; TR-FRET Rin1/Abl binding, biochemical; inhibition, % at 7.35 µM; hit rate 0.4% among 360,000; AID 588664; in the data active means inhibition above about 5%, passing the limit was not always enough
IDE inh = inhibits human insulin-degrading enzyme in HEK cells; P14735; inhibition, % at 5.59 µM; FAbetaB cleavage, fluorescence polarization; AID 434962; hit rate 0.41% among 320,000;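 active means percent inhibition above the average of all tested compounds plus 3 SD, set per screening campaign, cut at about 16% in these data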;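 further: IDE supplied by intact live HEK cells; FP after avidin binding of uncleaved biotin substrate so inhibition keeps polarization high; 0% = DMSO wells and 100% = 60 µM reference IDE inhibitor Ii1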
TPT1 inhibitor = C. albicans TPT1 enzyme inhibition; recombinant caTPT1, FP RNA substrate dephosphorylation; AID 1962; hit rate 0.81% among 300,000; inhibition, % at 5 µM;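 active means inhibition above the mean of all tested compounds plus 3 SD, set per screening campaign, cut at about 24% in these data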;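 further: plate controls were DMSO alone for no effect and ferristatin control at 100 nM for full effect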
TPT1 inh confirm = confirmation of Candida albicans TPT1 inhibitors. shares compounds with TPT1 inhibitor. recombinant caTPT1, fluorescence polarization, RNase T1 coupled. inhibition, % at 5 µM. hit rate 74% among 2,400. AID 2149;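 active means inhibition above the primary screen limit, the mean inhibition of all tested compounds plus 3 SD, cut at about 25% in these data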
RNase T1 inh = RNase T1 inhibition in TPT1 counter-screen; shares compounds with TPT1 inhibitor; RNase T1 cleavage, fluorescence polarization, 1536-well; inhibition, % at 5 µM; hit rate 83% among 2,400; AID 2153;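 active means inhibition above the solvent-only control well mean plus 3 SD, limit set per screening run, cut at about 23% in these data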;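 further: plate controls were DMSO wells with enzyme for no effect and wells without RNase T1 for full effect; inhibitors block cleavage so intact labeled substrate keeps polarization high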
Rpn11 inh conf = Rpn11 inhibition confirmation, single concentration. shares compounds with Rpn11 inh. purified human 26S proteasome, Ub4-pepOG fluorescence polarization; proteasome pretreated with epoxomicin. hit rate 29% among 1,900. inhibition, % at 20 µM
MMP-2 inh = blocks human MMP-2, flagging nonselective RPN11 hits; recombinant MMP-2, FRET peptide cleavage fluorescence; AID 602330; shares compounds with Rpn11 inh; hit rate 4% among 1,900; inhibition, % at 20 µM;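 further: human MMP-2 activated beforehand with APMA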
Target sequence (P08253 whole entry, looked up): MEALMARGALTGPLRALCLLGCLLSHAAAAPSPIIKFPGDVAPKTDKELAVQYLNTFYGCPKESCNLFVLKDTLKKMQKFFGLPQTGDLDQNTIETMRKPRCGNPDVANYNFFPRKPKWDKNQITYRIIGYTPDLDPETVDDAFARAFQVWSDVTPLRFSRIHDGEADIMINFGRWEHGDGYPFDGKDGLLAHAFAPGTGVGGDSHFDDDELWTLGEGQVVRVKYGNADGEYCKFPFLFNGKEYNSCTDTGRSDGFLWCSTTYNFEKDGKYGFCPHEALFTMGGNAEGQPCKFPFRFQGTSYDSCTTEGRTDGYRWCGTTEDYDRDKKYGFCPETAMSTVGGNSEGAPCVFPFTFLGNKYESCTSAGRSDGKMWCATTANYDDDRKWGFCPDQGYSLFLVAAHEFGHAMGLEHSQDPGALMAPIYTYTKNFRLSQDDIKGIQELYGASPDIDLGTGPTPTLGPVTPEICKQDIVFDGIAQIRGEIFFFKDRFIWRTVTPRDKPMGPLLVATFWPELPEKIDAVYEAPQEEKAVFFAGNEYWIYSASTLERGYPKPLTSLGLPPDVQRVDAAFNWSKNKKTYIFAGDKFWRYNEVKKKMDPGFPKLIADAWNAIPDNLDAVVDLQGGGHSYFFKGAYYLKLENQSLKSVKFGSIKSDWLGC
Thrombin inh = blocks bovine thrombin, flagging nonselective RPN11 hits; shares compounds with Rpn11 inh; bovine thrombin cleavage of Ub4-pepOG, fluorescence polarization; inhibition, % at 20 µM; hit rate 13% among 1,900; AID 602333;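 active means mean inhibition at least 40% at 20 µM, or signal 3 deviations below plate average, so some actives read negative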;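 further: plate controls were thrombin with DMSO for no effect and buffer wells lacking thrombin for full effect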
* hit, by the source's call; / = not tested or not shown; + = active, no number. Only some compounds are listed: those with a hit (about 2.3% of all), similar ones and a draw of the others. Unless noted, no stated cut-off is given here; in the data, active means inhibition above about 40%; inactive means the rest.

SMILES | Calb FLC | Rpn11 inh | IDE act | Rin1 Abl inh | IDE inh | TPT1 inhibitor | TPT1 inh confirm | RNase T1 inh | Rpn11 inh conf | MMP-2 inh | Thrombin inh
CCOc1ccc(N2C(=O)S/C(=C\c3ccc(O)c(OCC)c3)C2=O)cc1 | 0 | 47* | -4 | -1 | 3 | 46* | 58* | 60* | 9 | 26 | -1
COc1ccc2c(C)cc(SCC(=O)N3CCOCC3)nc2c1 | -2 | 40* | -1 | 0 | 11 | 73* | 61* | 73* | 41* | -69 | 24
CCc1nc2ccc(C(=O)NCCCn3ccnc3)cn2c1N(C)CCC(C)C | / | -13 | / | -1 | / | / | / | / | / | / | /
N=C1/C(=C/c2cccn2-c2ccc([N+](=O)[O-])cc2)C(=O)N=C2SC=CN12 | 60 | -3 | -1 | 3 | 8 | -1 | / | / | / | / | /
Cc1nn(CC(=O)c2ccc(Cl)s2)c(C)c1[N+](=O)[O-] | -9 | 44* | 4 | -2 | 3 | 43* | 40* | 49* | 19 | 6 | 17
COc1cc(/C=C(\C#N)C(=O)Nc2ccc3c(c2)OCCO3)ccc1O | 25 | 56* | -37 | -2 | 16 | 57* | 71* | 77* | 2 | 17 | 37
Cc1nn(CC(=O)NC2CCS(=O)(=O)C2)c(C)c1[N+](=O)[O-] (stereo not drawn) | / | -2 | -4 | 2 | 1 | / | / | / | / | / | /
CCOC(=O)c1nnc2cc(-c3ccc(Br)cc3)nn2c1C | / | -1 | -1 | 0 | 2 | 1 | / | / | / | / | /
CC1=C(C(=O)N2CCOCC2)CC(CC(=O)NCC2CCCCC2)C(=O)N1Cc1ccccc1 (stereo not drawn) | / | 1 | / | 0 | / | / | / | / | / | / | /
O=C(NN1C(=O)/C(=C/c2ccc(O)c([N+](=O)[O-])c2)SC1=S)c1ccccc1Cl | 2 | 71* | -1 | 4 | 4 | 75* | 55* | 66* | 51* | -8 | 42*
Cc1ccsc1C(=O)N1CCC1(C)C(=O)NS(=O)(=O)c1cccc(F)c1 (stereo not drawn) | / | -2 | / | 1 | / | / | / | / | / | / | /
COCCCN(C(=O)c1cc2c(s1)CCCCC2)c1c(N)n(Cc2ccccc2)c(=O)[nH]c1=O | 3 | 3 | 3 | -3 | 2 | 0 | / | / | / | / | /
COc1ccc(C2C(C#N)=C(N)Oc3cc4c(cc32)OCO4)cc1 (stereo not drawn) | 14 | -1 | 1 | 3 | 4 | 3 | / | / | / | / | /
CN1C(=O)CC(c2cn(Cc3ccccc3)c3ccccc23)C1=O (stereo not drawn) | 2 | 54* | 5 | 1 | 2 | 26* | 50* | 61* | 21 | -28 | 23
COc1ccc(CCNC(=O)CC2Nc3cc(C)c(C)cc3NC2=O)cc1OC (stereo not drawn) | 12 | 19 | 4 | -3 | 9 | 6 | / | / | / | / | /
COc1ccc(NC2=Nc3cccc4cccc2c34)cc1 | -3 | 50* | -2 | -6 | -3 | 26* | 37* | 48* | 24 | -27 | 10
COc1ccc(/C=C2\SC(=S)N(CCCC(=O)Nc3cccc(C(=O)O)c3)C2=O)cc1OC | 6 | 54* | 0 | -3 | 0 | 36* | 50* | 66* | 83* | -38 | 66*
CSC1=N/C(=C\c2ccc(F)cc2)C(=O)S1 | 1 | -8 | -10 | -3 | -1 | -2 | / | / | / | / | /
Cc1ccc(S(=O)(=O)N2C[C@H]3C(=O)C[C@@H](c4ccccc4)N(S(=O)(=O)c4ccc(C)cc4)[C@H]3C[C@H]2c2cccc(C)c2)cc1 | / | 8 | / | 8 | / | / | / | / | / | / | /
C/C(=N\Nc1nc(-c2cc(C)ccc2C)cs1)c1cc2c(ccc3ccccc32)oc1=O | 2 | 46* | 3 | 1 | 2 | 28* | 33* | 45* | 14 | -12 | -9
COc1ccc(C(O)c2ncc(-c3ccccc3C)[nH]2)cc1F (stereo not drawn) | / | 7 | / | 3 | / | / | / | / | / | / | /
COc1ccc(-n2c(Cc3cc(=O)[nH]c(=O)[nH]3)nnc2SCC(=O)Nc2cc(C(F)(F)F)ccc2Cl)cc1 | 6 | -8 | 3 | 0 | -1 | 5 | / | / | / | / | /
Cc1sc2nc(CSc3nc4ccccc4c(=O)n3CCCN3CCOCC3)[nH]c(=O)c2c1C | 2 | 50* | -5 | -2 | 1 | 57* | 67* | 77* | 89* | -33 | 38
O=C(NN1C(=O)/C(=C/C=C/c2ccco2)SC1=S)c1ccncc1 | 1 | 77* | / | 6 | 2 | 86* | 58* | 36* | 123* | 55* | 54*
CCCCn1c(O)c(/C=C2\C=Nc3ccccc32)c(=O)[nH]c1=O | -5 | 42* | 1 | 1 | 0 | 30* | 33* | 43* | 51* | -29 | 11
SMILES | Calb FLC | Rpn11 inh | IDE act | Rin1 Abl inh | IDE inh | TPT1 inhibitor | TPT1 inh confirm | RNase T1 inh | Rpn11 inh conf | MMP-2 inh | Thrombin inh
COc1ccc(N2CCN(Cc3nc4scc(-c5ccccc5)c4c(=O)[nH]3)CC2)cc1 | -2 | 27 | 0 | 2 | 1 | 10 | / | / | / | / | /
CC(=O)N1CCc2cc(N=NC3=C(O)CC(C)(C)CC3=O)ccc21 | 7 | 108* | -6 | -11 | 1 | 27* | 46* | 57* | 67* | -29 | 48*
N#Cc1c(-c2ccco2)cc(-c2ccc(F)cc2)nc1N | 23 | 73* | -1 | 2 | 3 | 25* | 30* | 38* | 50* | -2 | 38
Cc1ccc(-c2cc(C(=O)Nc3ccncc3)c3ccccc3n2)cc1 | 8 | 1 | -4 | -3 | 7 | -5 | / | / | / | / | /
O=C(Cn1cc(C(=O)COc2ccccc2)c2ccccc21)NCc1ccco1 | -2 | 38* | 0 | -2 | 0 | 34* | 26* | 38* | 60* | 21 | 39
CCOC(=O)CSc1nc2cc(S(=O)(=O)N3CCOCC3)ccc2n1CC | 3 | -6 | -3 | -3 | 6 | -3 | / | / | / | / | /
COc1cc([N+](=O)[O-])cc(/C=N/NC(=O)c2cncc(Br)c2)c1O | -1 | 60* | 3 | -3 | -2 | 42* | 43* | 59* | 49* | 16 | 29
COc1cc(/C=C(\C#N)C(=O)N2CCc3ccccc32)ccc1O | 4 | 81* | -29 | 2 | 14 | 36* | 71* | 76* | 11 | -16 | 10
COc1ccc(C2CC(=O)CCN2S(=O)(=O)c2ccc(C)cc2)cc1 (stereo not drawn) | / | 0 | 4 | -3 | / | / | / | / | / | / | /

Bioassay records deposited in PubChem BioAssay by several laboratories.
